For 8 compounds, growth results are on record in PubChem BioAssay (NCI).

Test systems include SR leukemia; RPMI-8226 leukemia; OVCAR-8 ovarian; OVCAR-5 ovarian; OVCAR-4 ovarian; SK-OV-3 ovarian; IGROV1 ovarian; OVCAR-3 ovarian; HS 578T breast; NCI/ADR-RES ovarian; T-47D breast; MDA-MB-435 melanoma; SW-620 colon; MCF7 breast; HCT-116 colon; HCC-2998 colon; KM12 colon; BT-549 breast.
What all share (assay): NCI-60 one-dose screen, 48 h (100 = growth as untreated, 0 = no growth, -100 = all killed)
Holding throughout (conditions): 10 µM unless noted

This is part of a sample that, as a whole, favours compounds with a hit. Of some 83,000 tested, about 20% had one in any assay.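 Assay: single dose, 48 h. Readout: percent growth (0 = no net growth; negative = cell death). Active: <10.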 A number with no mark means an inactive call. Calls of active or inactive are those of the source.

Consider `COc1cc(-c2cc3cnccc3c3nc(N)c4ccncc4c23)cc(OC)c1OC`, for which the growth in the experiment with SR leukemia was 17%; with RPMI-8226 leukemia, 8.28% (active); with OVCAR-8 ovarian, 41.4%; with OVCAR-5 ovarian it was 68.7%; in the experiment with OVCAR-4 ovarian it was 73.5%; in the experiment with SK-OV-3 ovarian, 57.5%. Further, the growth was 15% with IGROV1 ovarian; 48.8% in the experiment with OVCAR-3 ovarian; 10.1% with HS 578T breast; 30.7% in the experiment with NCI/ADR-RES ovarian; 37.5% with T-47D breast; 4.6% (active) in the experiment with MDA-MB-435 melanoma. Also, the growth in the experiment with SW-620 colon was 46.8%; in the experiment on MCF7 breast, 29.8%; in the experiment on HCT-116 colon, 35.1%; in the experiment with HCC-2998 colon, 70.1%; in the experiment on KM12 colon it was 48.1%.
`CC(=O)c1cc(Nc2cc(C)nc(N)n2)cc(C(C)=O)c1`: the growth with SR leukemia is 35.8%; in the experiment with RPMI-8226 leukemia it was 100%; in the experiment with OVCAR-8 ovarian, 98.8%; with OVCAR-5 ovarian it was 91.6%; in the experiment with OVCAR-4 ovarian, 108%; in the experiment on SK-OV-3 ovarian, 116%. In addition, the growth in the experiment on IGROV1 ovarian was 91.7%; with OVCAR-3 ovarian it was 112%; in the experiment with HS 578T breast, 94.6%; in the experiment on NCI/ADR-RES ovarian it was 94%; with T-47D breast it was 85.9%; in the experiment on MDA-MB-435 melanoma it was 117%. Also, the growth with SW-620 colon is 92.2%; in the experiment with MCF7 breast, 110%; in the experiment with HCT-116 colon, 97%; in the experiment on HCC-2998 colon it was 51.9%; with KM12 colon, 97.3%.
Consider `CC(=O)Nc1nc(C)c(C(=O)N/N=C/N2CCCCC2)s1`, for which the growth was 104% in the experiment with SR leukemia; 124% with RPMI-8226 leukemia; 103% in the experiment with OVCAR-8 ovarian; 103% with OVCAR-5 ovarian; 121% in the experiment on OVCAR-4 ovarian; 103% in the experiment with SK-OV-3 ovarian. The growth in the experiment with IGROV1 ovarian is 9.23% (active); in the experiment on OVCAR-3 ovarian, 128%; with HS 578T breast, 107%; in the experiment on NCI/ADR-RES ovarian, 104%; in the experiment on T-47D breast it was 98.4%; in the experiment with MDA-MB-435 melanoma, 125%. The growth is 106% in the experiment with SW-620 colon; 94.8% in the experiment with MCF7 breast; 55.8% in the experiment with HCT-116 colon; 20.3% with HCC-2998 colon; 128% in the experiment with KM12 colon.
With `CCCOC(=O)c1c(C)n(C)c2scc[n+]12`, the growth in the experiment on SR leukemia is 13.6%; with RPMI-8226 leukemia, 54.8%; in the experiment with OVCAR-8 ovarian, 72.8%; in the experiment on OVCAR-5 ovarian it was 75.1%; with OVCAR-4 ovarian, 73.8%; in the experiment on SK-OV-3 ovarian, 93.9%. The growth with IGROV1 ovarian was 15.9%; in the experiment with OVCAR-3 ovarian, 71.2%; in the experiment on HS 578T breast, 77.6%; in the experiment with NCI/ADR-RES ovarian, 78.9%; with T-47D breast, 92.8%; with BT-549 breast it was 80.5%. In addition, the growth is 90.9% with MDA-MB-435 melanoma; 96.7% in the experiment on MCF7 breast; 70.3% in the experiment with HCT-116 colon; 184% in the experiment on HCC-2998 colon; 74% with KM12 colon.
Consider `CCCCCCCCCCCCOC(=O)/C=C\C(=O)NC(N)=O`, for which the growth in the experiment with SR leukemia is 3.65% (active); in the experiment on RPMI-8226 leukemia, 4% (active); with OVCAR-8 ovarian, 70.6%; in the experiment on OVCAR-5 ovarian, 108%; with OVCAR-4 ovarian, 86%; with SK-OV-3 ovarian, 97.8%. Moreover, the growth is 73% in the experiment on IGROV1 ovarian; 92.4% in the experiment with OVCAR-3 ovarian; 86% in the experiment on HS 578T breast; 88.4% in the experiment on NCI/ADR-RES ovarian; 80.3% in the experiment with T-47D breast; 84.7% with MDA-MB-435 melanoma. The growth is 91.2% in the experiment with SW-620 colon; 64.3% in the experiment with MCF7 breast; 68.2% in the experiment with HCT-116 colon; 110% with HCC-2998 colon; 95.4% in the experiment with KM12 colon.
On to `C/C=C/C/C=C/[C@H](C)C[C@H](O)[C@@H]1C[C@@H]2O[C@H]2/C=C/[C@@H]2OC(C)(C)O[C@H]2/C=C/C[C@H](C)CC(=O)O1`, for which the growth is 18.8% in the experiment with SR leukemia; -5.18% (active) in the experiment on RPMI-8226 leukemia; 15.8% in the experiment on OVCAR-8 ovarian; 68.5% in the experiment on OVCAR-5 ovarian; 23.3% in the experiment on OVCAR-4 ovarian; 88.5% in the experiment with SK-OV-3 ovarian. Besides, the growth in the experiment on IGROV1 ovarian was 25.2%; in the experiment with OVCAR-3 ovarian, 21.5%; in the experiment on HS 578T breast, -18.8% (active); in the experiment on NCI/ADR-RES ovarian, 7.52% (active); in the experiment with T-47D breast, -4.89% (active); in the experiment on MDA-MB-435 melanoma, 77.1%. The growth with SW-620 colon was 56.8%; in the experiment on MCF7 breast, 45.1%; in the experiment with HCT-116 colon, 18.6%; in the experiment on HCC-2998 colon, 71.9%; in the experiment on KM12 colon it was 31.7%.
On to `CC1=C(C)C(=O)C(C(C)C2=C(C)C(=O)C(C)=C(C)C2=O)=C(C)C1=O`, for which the growth with SR leukemia was 56%; with RPMI-8226 leukemia, 50.5%; with OVCAR-8 ovarian, 99.1%; in the experiment with OVCAR-5 ovarian, 44%; in the experiment with OVCAR-4 ovarian, 104%; in the experiment on SK-OV-3 ovarian it was 98.1%. Further, the growth in the experiment with IGROV1 ovarian was 2.57% (active); with OVCAR-3 ovarian, 150%; in the experiment with HS 578T breast it was 77.9%; in the experiment on NCI/ADR-RES ovarian, 91.9%; in the experiment on T-47D breast it was 91.6%; with MDA-MB-435 melanoma, 98.1%. In addition, the growth was 107% in the experiment with SW-620 colon; 102% with MCF7 breast; 71.2% with HCT-116 colon; 23.4% in the experiment with HCC-2998 colon; 88.8% with KM12 colon.
In the case of `COc1cc(-c2nn(-c3ccc(NC(=O)c4ccc(Cl)c(Cl)c4)cc3)cc2-c2ccncc2)ccc1Cl`, the growth is 11.3% with SR leukemia; 4.1% (active) in the experiment with RPMI-8226 leukemia; 31.4% in the experiment on OVCAR-8 ovarian; 81.8% in the experiment on OVCAR-5 ovarian; 57% with OVCAR-4 ovarian; 94.4% in the experiment on SK-OV-3 ovarian. Further, the growth was 96.3% in the experiment with IGROV1 ovarian; 68.4% in the experiment with OVCAR-3 ovarian; -23.7% (active) in the experiment with HS 578T breast; 72.5% in the experiment on NCI/ADR-RES ovarian; 64.9% in the experiment with T-47D breast; 86.2% with MDA-MB-435 melanoma. The growth in the experiment with SW-620 colon is 48.6%; in the experiment with MCF7 breast, 60.6%; with HCT-116 colon it was 25%; in the experiment with HCC-2998 colon, 48.3%; with KM12 colon, 25.1%.
